The text below walks through data of PubChem BioAssay AID602350 (Broad Institute, 2012).

Potency and affinity values are given separately. Calls of active or inactive are those of the source.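 Rule for the calls: active = absorbance falls by 30% or more versus neutral controls, with a potency fitted within twice the top valid dose; inconclusive = no clear call, values can overlap the other calls; inactive = change opposite to expected direction, plus the rest.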

Sequence of Protein disulfide-isomerase (Homo sapiens) (P07237 whole entry, looked up): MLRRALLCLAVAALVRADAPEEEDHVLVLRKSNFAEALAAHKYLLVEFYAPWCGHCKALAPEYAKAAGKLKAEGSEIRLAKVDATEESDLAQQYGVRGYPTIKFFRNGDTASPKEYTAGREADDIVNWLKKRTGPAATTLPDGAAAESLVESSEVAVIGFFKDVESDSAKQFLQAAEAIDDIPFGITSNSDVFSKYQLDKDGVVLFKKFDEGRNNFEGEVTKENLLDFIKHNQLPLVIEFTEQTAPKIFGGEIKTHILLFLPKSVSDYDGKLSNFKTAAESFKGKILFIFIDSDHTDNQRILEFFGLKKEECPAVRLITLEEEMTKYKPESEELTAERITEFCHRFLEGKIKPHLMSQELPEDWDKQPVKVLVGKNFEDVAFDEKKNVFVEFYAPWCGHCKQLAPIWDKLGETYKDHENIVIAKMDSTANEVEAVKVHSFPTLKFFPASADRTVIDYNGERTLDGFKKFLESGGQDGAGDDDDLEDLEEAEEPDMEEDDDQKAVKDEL

The assay addresses Protein disulfide-isomerase (Homo sapiens) (UniProt P07237). Description: PDI inhibitors, insulin aggregation turbidity, dose response, biochemical, absorbance, cherry-picked samples (AID 602350). Conditions: recombinant PDI insulin aggregation, absorbance 650 nm, 90 min; series mostly up to 19.5 µM.
Turning to `COC(=O)C(Cc1ccc(O)cc1)N1Cc2ccccc2C1=O` (centres undefined), the result was inactive. For `COc1ccc(/C=C/C(=O)c2cc(F)ccc2OC(=O)c2ccccc2OC)cc1OC` the value was “inactive”; for `CCCNC(=O)Cn1c(-c2ccc(F)cc2)cc(C(=O)OCC)c1C`, “inactive”; for `CCOC(=O)C(C)c1n[nH]c(=O)c2ccccc12` (centres undefined), “inactive”. As to `COc1ccc(S(=O)(=O)NC(C)C(=O)Nc2ccccc2F)cc1` (centres undefined), the outcome was inactive. For `O=C(OCc1ccc(-c2ccccc2)cc1)c1cccc(O)c1`, the result was inactive. For `COc1ccc(CN(C)C[C@@H]2Oc3ccc(NC(=O)Nc4ccccc4)cc3CC(=O)N([C@H](C)CO)C[C@@H]2C)cc1` the value was “inactive”; for `C[C@@H]1CN([C@H](C)CO)C(=O)Cc2cc(NC(=O)Nc3ccccc3)ccc2O[C@H]1CN(C)Cc1ccccc1`, “inactive”. For `Cc1ccc2c(c1)Oc1ccc(NC(=O)CCl)cc1C(=O)N2` the value was “inactive”; for `O=C1[C@@H]2C(Cc3ccc(O)cc3)NC3(C(=O)Nc4ccc(F)cc43)[C@@H]2C(=O)N1c1ccccc1` (some centres undefined), “inactive”. With `Cc1ccc(NC2(c3nnnn3CCOC(=O)Nc3ccc(Cl)cc3)CCCCC2)cc1`, the outcome was inactive. For `O=C(N/N=C/c1ccc(O)cc1)NC12CC3CC(CC(C3)C1)C2` the value was “inactive”. To `CCOC(=O)c1c(CN2CCOCC2)n(-c2ccccc2)c2ccc(O)cc12` belongs “inactive”; to `CC[C@]12c3[nH]c4cc(-c5ccco5)ccc4c3CCN1C(=O)[C@@H](CC(=O)NCc1ccc(OC)c(OC)c1)C[C@@H]2C(=O)N1CCN(C(=O)C2CC2)CC1`, “inactive”; to `Cc1cccc(C)c1NC(=O)CN1CCNCC1`, “inactive”. To `CN1C(=O)NC(c2ccccc2)C2=C1CN(c1cccc(C(F)(F)F)c1)C2=O` (centres undefined) belongs “inactive”. On to `CC1(C(=O)Nc2cccc3c2CCCC3)CCN1C(=O)c1cccc(F)c1` (centres undefined), for which the result was inactive. To `COCCN(CC(=O)Nc1ccccc1C(F)(F)F)C(=O)/C=C/c1cc(Cl)c2c(c1)OCCO2` belongs “inactive”. Regarding `O=C1NC[C@H](Cc2ccccc2)N(C[C@H]2CCCN2C[C@H](Cc2ccccc2)N2C[C@H](Cc3ccc(O)cc3)N(CC3CCCCCC3)C(=O)C2=O)C1=O`, the result was inactive. To `CC(C)Oc1cccc(C(=O)NC(=S)Nc2cccc(NC(=O)c3ccccc3Cl)c2)c1` belongs “inactive”; to `Cc1ccc(N2CC(C(=O)N3CCCCCC3)CC2=O)cc1` (centres undefined), “inactive”; to `CCOC(=O)C1(C)CCCN(C(=O)c2cccc(Cl)c2)C1` (centres undefined), “inactive”.

Consider `CCOC(=O)c1c(CN2CCOCC2)n(-c2ccccc2)c2cc(Br)c(OC)cc12`, for which the outcome was inactive. For `O=C1NC(Cc2ccc(O)cc2)c2nc3cc(Cl)ccc3c(=O)n2-c2ncccc21` (centres undefined) the value was “inactive”.

Turning to `Cc1noc(C)c1S(=O)(=O)Nc1ccc2c(c1)CC(=O)N([C@H](C)CO)C[C@@H](C)[C@@H](CN(C)S(=O)(=O)c1ccc(F)cc1)O2`, the result was inactive. In the case of `CCC(=O)Nc1ccc(-c2cc3ccccc3oc2=O)cc1`, the result was inactive. As to `CCOc1ncccc1C(=O)OCC(=O)Nc1ccc(C(C)C)cc1`, the result was inactive.

In the case of `CN(C)CCCN(C(=O)c1ccc(S(=O)(=O)N2CCc3ccccc32)cc1)c1nc2c(Cl)cccc2s1`, the result was inactive. For the molecule `CC(C)C[C@@H](CN1CCC[C@@H]1CN1C(=O)C(=O)NC[C@@H]1Cc1ccccc1)N1C[C@H](Cc2ccc(O)cc2)N(CCc2ccccc2)C(=O)C1=O`, the outcome was inactive. As to `O=C1CC(C(=O)N2CCc3ccccc32)CN1c1ccc(F)cc1` (centres undefined), the outcome was inactive. To `CCOC(=O)c1c(-c2ccccc2)oc2cc(Br)c(O)cc12` belongs “inactive”; to `C[C@@H]1CN([C@@H](C)CO)C(=O)c2cccc(NS(C)(=O)=O)c2O[C@@H]1CN(C)Cc1ccc(Oc2ccccc2)cc1`, “inactive”; to `CCOc1cc(N2CCOCC2)c(OCC)cc1NC(=O)Cc1ccccc1OC`, “inactive”.

Regarding `CCS(=O)(=O)c1ccc2oc(SCC(=O)NC(C)C3CC4CCC3C4)nc2c1` (centres undefined), the result was inactive. `CCOC(=O)c1c(CN(CC)CC)n(C)c2cc(Br)c(O)cc12`: the outcome was inactive. `CCOc1cc(/C=C/C(=O)c2ccc(O)cc2)ccc1OCC(=O)N(C)C`: the outcome was inactive.

As for `CC12CCC3c4ccc(O)cc4CCC3C1CCC2=O` (centres undefined), the outcome was inactive. Regarding `NC1=NC[C@H](Cc2ccc(O)cc2)N1CC1CCCCC1`, the outcome was inactive.

As for `CC(O)(c1cccnc1)c1nc(-c2cc(F)cc(F)c2)cs1` (centres undefined), the outcome was inactive.
